{"source": "PubChem BioAssay AID2501", "about": "(Southern Research Specialized Biocontainment Screening …, 2010)", "note": "About 1,200 (55%) of roughly 2,200 compounds were called active. Cut-off not given; nearly all actives show IC50 up to about 92 µM. The set was probably picked from earlier hits. This is one part of the list."}
{"test": "counter assay for TAg ATPase ADP read-out – biochemical, ADP-Hunter, fluorescence, counter-screen (AID 2501);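 further: purified T antigen ATPase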", "details": "series mostly up to 100 µM"}
{"smiles": "CC(C)CC1=NN2C(=N)/C(=C\\c3coc4ccccc4c3=O)C(=O)N=C2S1", "IC50": "inactive"}
{"smiles": "CC(C)C1N=C2c3ccccc3N=C(SCC(=O)c3ccc(O)c(O)c3)N2C1=O", "note": "(stereo unspecified)", "IC50": "4.05 µM (active)"}
{"smiles": "Oc1ccc(-c2nc(-c3ccc(F)cc3)c(-c3ccncc3)[nH]2)cc1", "IC50": "8.21 µM (active)"}
{"smiles": "COc1cccc(-n2c(=O)c3ccccc3n3c(=S)[nH]nc23)c1", "IC50": "16.1 µM (active)"}
{"smiles": "Nc1ncc(N=Nc2cc(C(=O)O)ccc2Cl)s1", "IC50": "12.4 µM (active)"}
{"smiles": "Cc1ccsc1/C=C1/C(=O)NN(c2ccccc2)C1=O", "IC50": "1.75 µM (active)"}
{"smiles": "Cc1ccccc1-n1sc2cc(F)ccc2c1=O", "IC50": "49.1 µM (active)"}
{"smiles": "CN1CCC(=C(c2ccccc2)c2ccc(Br)cc2)CC1", "IC50": "inactive"}
{"smiles": "COc1ccc(N2CCN(c3cc(=O)n(Cc4ccc(F)cc4)c(=O)[nH]3)CC2)cc1", "IC50": "inactive"}
{"smiles": "COc1ccc(S(=O)(=O)c2c(N)n(Cc3ccco3)c3nc4ccccc4nc23)cc1", "IC50": "inactive"}
{"smiles": "CC(=O)N1N=C(c2ccc(C)cc2)CC1c1ccco1", "note": "(stereo unspecified)", "IC50": "inactive"}
{"smiles": "O=C1CC(c2ccco2)CC(O)=C1C=Nc1cc(Cl)cc(Cl)c1", "note": "(stereo unspecified)", "IC50": "inactive"}
{"smiles": "COc1cc(/C=N/NC(=O)CCn2nc(C)cc2C)ccc1O", "IC50": "6.73 µM (active)"}
{"smiles": "CC(C)CCn1c(=O)c2ccccc2n2c(=S)[nH]nc12", "IC50": "10.9 µM (active)"}
{"smiles": "CCCCn1nc(NS(=O)(=O)c2cccc3nonc23)c2cc3cccc(C)c3nc21", "IC50": "20.5 µM (active)"}
{"smiles": "Nc1cc(S(=O)(=O)c2ccc(O)c(N)c2)ccc1O", "IC50": "3.9 µM (active)"}
{"smiles": "COc1cc(C(=O)N/N=C(\\C)Cn2nc([N+](=O)[O-])cc2C)ccc1O", "IC50": "16.1 µM (active)"}
{"smiles": "Cc1cc(F)ccc1S(=O)(=O)N(C(=O)c1ccncc1)c1ccc(OC(=O)c2ccncc2)cc1", "IC50": "48.3 µM (active)"}
{"smiles": "O=C(O)CSCC(=O)Nc1ccc(-c2nc3ccccc3s2)cc1", "IC50": "inactive"}
{"smiles": "O=C(Nc1nnc(COc2ccccc2)s1)C1CCN(S(=O)(=O)c2ccc(Cl)cc2)CC1", "IC50": "inactive"}
{"smiles": "O=Nc1c(-c2cccc([N+](=O)[O-])c2)nc2ncccn12", "IC50": "inactive"}
{"smiles": "COc1ccc2c(c1)c(C(=O)N/N=C/c1ccc(O)c(O)c1)c(C)n2C", "IC50": "14.6 µM (active)"}
{"smiles": "CC(C)C(=O)Nc1ccc(O)c(-c2csc(N)n2)c1", "IC50": "10.3 µM (active)"}
{"smiles": "COCCCn1c(=O)c2ccccc2n2c(=S)[nH]nc12", "IC50": "8.77 µM (active)"}
{"smiles": "CC[N+]1(CC(O)COC2CC(C)CC(C)(C)C2)CCOCC1", "note": "(stereo unspecified)", "IC50": "inactive"}
{"smiles": "O=c1c(-c2ccc([N+](=O)[O-])cc2)coc2c(O)c(O)ccc12", "IC50": "11.1 µM (active)"}
{"smiles": "COc1ccccc1/C=C/C=N/NC(=O)c1cc(-c2ccco2)[nH]n1", "IC50": "inactive"}
{"smiles": "COc1ccc2c(c1OC)C(=O)N1c3ccccc3N=C(c3ccc([N+](=O)[O-])cc3)CC21", "note": "(stereo unspecified)", "IC50": "inactive"}
{"smiles": "C[c-]1[c-](C)[c-](C)[c-](C)[c-]1C.[Fe].c1cc2nccc(N3CCCC3)[c-]2c1", "note": "(stereo unspecified)", "IC50": "5.8 µM (active)"}
{"smiles": "OCCc1c[nH]c2ccc(C(F)(F)F)cc12", "IC50": "inactive"}
{"smiles": "CCOc1ccccc1NC(=O)COC(=O)c1cccc(-c2ccc(OC(C)=O)cc2)c1", "IC50": "inactive"}
{"smiles": "Nc1nc(Sc2c([N+](=O)[O-])cc(C(F)(F)F)cc2[N+](=O)[O-])n[nH]1", "IC50": "inactive"}
{"smiles": "O=C(CCc1nnc(C2(c3ccc(Cl)cc3)CCC2)o1)N1CCCC(O)C1", "note": "(stereo unspecified)", "IC50": "inactive"}
{"smiles": "O=C(O)CC(CCc1ccccc1)OC1OC(CO)C(O)C(O)C1O", "note": "(stereo unspecified)", "IC50": "inactive"}
{"smiles": "Cc1ccc(CNc2ccc(N3CCOCC3)cc2)cc1", "IC50": "3.89 µM (active)"}
{"smiles": "COc1ccccc1-n1cc(CN2CCN(C3CCCCC3)C(CCO)C2)cn1", "note": "(stereo unspecified)", "IC50": "inactive"}
{"smiles": "Nc1ccc(C(=O)Nc2ccccc2C(=O)O)cc1", "IC50": "inactive"}
{"smiles": "CC(C)(C)c1ccc(OCCC(=O)NNC(=O)c2ccccc2)cc1", "IC50": "41.8 µM (active)"}
{"smiles": "COc1ccc(/C=C(/C#N)C(=O)Nc2ccc(O)cc2)cc1C(=O)O", "IC50": "2.62 µM (active)"}
{"smiles": "COc1ccc(N2CCC(CNC(=S)Nc3c(C)cc(C)cc3C)C2)cc1", "note": "(stereo unspecified)", "IC50": "12.1 µM (active)"}
{"smiles": "O=C(O)c1ccc(Nc2cc(Cl)c3nonc3c2[N+](=O)[O-])cc1", "IC50": "inactive"}
{"smiles": "COc1ccc(OC)c(C2CC(=O)N3CN(c4cccc(Cl)c4C)CSC3=C2C#N)c1", "note": "(stereo unspecified)", "IC50": "inactive"}
{"smiles": "COc1ccc(-c2nnc(SC(C)C(=O)Nc3c(C)n(C)n(-c4ccccc4)c3=O)o2)cc1", "note": "(stereo unspecified)", "IC50": "inactive"}
{"smiles": "CCOC(=O)Cn1cc(C#N)c(=O)[nH]c1=O", "IC50": "inactive"}
{"smiles": "CCN(CC)c1ccc(NC(=O)COC(=O)c2ccc3ccccc3n2)cc1", "IC50": "2.2 µM (active)"}
{"smiles": "COc1ccc(Nc2ccc(OC)cc2)cc1", "IC50": "11.3 µM (active)"}
{"smiles": "CC(C)(C)NC(=O)NC(=O)CN1CCN(c2ccc(O)cc2)CC1", "IC50": "4.89 µM (active)"}
{"smiles": "COC(=O)c1ccc(-c2ccc(/C=N/N3C(=O)C4C5C=CC(C6CC56)C4C3=O)o2)cc1", "note": "(stereo unspecified)", "IC50": "inactive"}
{"smiles": "CC(O)CCc1ccc(O)cc1", "note": "(stereo unspecified)", "IC50": "8.46 µM (active)"}
{"smiles": "O=[N+]([O-])c1cc(Cc2ccccc2)cc(C=Nc2ccc(N3CCOCC3)cc2)c1O", "IC50": "3.16 µM (active)"}
{"smiles": "COc1ccc(NS(=O)(=O)c2ccc(NS(=O)(=O)c3ccc(SC)cc3)cc2)c(OC)c1", "IC50": "inactive"}
